We go through 43 compounds from PubChem BioAssay (NCATS).

Each structure is given as a SMILES string. Values joined by “and” are separate entries in the source; they are usually repeats but may differ in a detail not shown here. Equal entries are not always repeated. Records with an inconclusive call do not appear. Some compounds were tested as several samples or in several runs, with calls that do not always agree. Active and inactive are the calls of the source. Calls come from the whole dose curve; as a rule, active = well fitted curve in the direction sought with a large enough effect; inconclusive = small, poorly fitted or top-dose-only effect, or another doubt; inactive = no such curve, though single readings can be large; an effect the other way counts as inactive or inconclusive.

Test [1] can be described thus: qHTS Assay for Identifying Gametocytocidal Compounds (AID 743244).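 For max response: % is set by controls: 0 for no effect and ±100 for the full control effect; actives lower the fluorescent signal which means gametocytes are killed.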 Note: potency is the fitted concentration of half-maximal effect. As to conditions: P. falciparum 3D7 stage III-V gametocytes, alamarBlue, 72 h; max response: stronger effect = lower value. In a few lines: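 In this qHTS viability screen, late-stage 3D7 gametocytes are incubated with compound for 72 h, then with alamarBlue for 24 h; reduced resorufin fluorescence marks killing.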

The nature of test [2]: qHTS for compounds that reverse cellular toxicity of Amyloid beta (A-beta) peptide in yeast: LOPAC Validation Assay (AID 720559).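 Note: plate controls were DMSO for no effect and equimolar ferric chloride plus clioquinol rescue for full effect.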 In short, it runs like this:
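Yeast expressing toxic A-beta grown with pinned compounds at 30 C for 48 hr. Growth measured as absorbance at 600 nm; data normalized to DMSO and to an equimolar FeCl3/clioquinol mixture as positive control.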

Test [3] can be described thus: qHTS for Activators of Parkin Expression: LOPAC Validation Assay (NLuc Reporter) (AID 720572;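 note: 0% = DMSO and 100% = positive control compound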). In short, it runs like this: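 Neuronal line stably carrying a FLuc/NLuc coincidence reporter under the Parkin promoter, seeded 24 h, then dosed in 7-point series for 24 h at 37 C. NLuc luminescence read after FLuc; normalized to DMSO and positive control (100%).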
For orientation: In qHTS, concentration-response curves come from the screen itself.

A short description of test [4]: qHTS for Activators of Parkin Expression: LOPAC Validation Assay (FLuc Reporter) (AID 720573;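 note: 0% = DMSO and 100% = positive control compounds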). In short, it runs like this:
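Neuronal cell line stably expressing FLuc/NLuc coincidence reporter under the Parkin promoter, 1,500 cells/well, dosed 24 h after seeding in 7-point series for 24 h at 37 C. FLuc luminescence read; normalized to DMSO and positive control (100%).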

For test [5], the target named is T1, Hexokinase-4 (Homo sapiens) + Glucokinase regulatory protein (Homo sapiens) (UniProt P35557+Q14397). In words: qHTS assay for inhibitors of recombinant human GCK-GKRP interaction: Diaphorase-coupled assay (AID 743205). In a few lines: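 Compounds pre-incubated 20 min with substrate, then 10 nM GST-GCK with 10 nM FLAG-GKRP added. GCK activity coupled via G6PDH and diaphorase to resorufin (5 mM glucose, 0.4 mM ATP, 0.15 mM NADP+, pH 7.6), read kinetically over 30 minutes at Ex 525/Em 590 nm.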
T1 sequence (P35557 whole entry, looked up): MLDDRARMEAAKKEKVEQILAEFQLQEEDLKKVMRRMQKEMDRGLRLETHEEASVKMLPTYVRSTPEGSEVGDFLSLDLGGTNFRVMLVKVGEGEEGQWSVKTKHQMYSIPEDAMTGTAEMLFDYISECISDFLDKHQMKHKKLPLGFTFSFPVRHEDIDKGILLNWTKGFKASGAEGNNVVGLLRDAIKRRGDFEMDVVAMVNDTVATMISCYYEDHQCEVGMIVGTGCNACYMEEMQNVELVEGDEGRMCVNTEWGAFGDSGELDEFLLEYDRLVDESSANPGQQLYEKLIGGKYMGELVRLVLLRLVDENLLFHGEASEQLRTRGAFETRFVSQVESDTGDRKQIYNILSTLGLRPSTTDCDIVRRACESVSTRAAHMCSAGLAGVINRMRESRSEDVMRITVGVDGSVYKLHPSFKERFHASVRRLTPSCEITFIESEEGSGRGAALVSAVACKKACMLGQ
T1 sequence (Q14397 whole entry, looked up): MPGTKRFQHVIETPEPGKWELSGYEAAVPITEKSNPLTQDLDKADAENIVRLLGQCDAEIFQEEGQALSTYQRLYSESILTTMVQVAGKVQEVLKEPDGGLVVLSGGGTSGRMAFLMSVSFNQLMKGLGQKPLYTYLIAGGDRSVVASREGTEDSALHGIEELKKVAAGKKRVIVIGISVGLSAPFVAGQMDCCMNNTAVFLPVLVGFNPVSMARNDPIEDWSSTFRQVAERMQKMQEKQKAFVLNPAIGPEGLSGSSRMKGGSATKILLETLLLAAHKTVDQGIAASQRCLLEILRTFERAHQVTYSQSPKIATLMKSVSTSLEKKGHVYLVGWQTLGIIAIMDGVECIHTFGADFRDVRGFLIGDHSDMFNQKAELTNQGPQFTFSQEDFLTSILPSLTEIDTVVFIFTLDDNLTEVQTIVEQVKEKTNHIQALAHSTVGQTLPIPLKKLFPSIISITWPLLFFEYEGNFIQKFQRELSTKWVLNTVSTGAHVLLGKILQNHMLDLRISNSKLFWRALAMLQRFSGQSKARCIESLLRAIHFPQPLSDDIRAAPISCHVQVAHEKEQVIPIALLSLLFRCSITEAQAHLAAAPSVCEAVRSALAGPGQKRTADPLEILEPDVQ

For test [6], the target named is T1, Hexokinase-4 (Homo sapiens) + Glucokinase regulatory protein (Homo sapiens). In words: qHTS assay for inhibitors of recombinant human GCK-GKRP interaction: ADP-Glo assay (AID 743206).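 Note: plate controls were DMSO plus enzyme for no effect and no enzyme for full effect.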 In a few lines: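 GST-GCK and FLAG-GKRP (15 nM each in the dispensed mix, with 2 uM S6P) react with 0.4 mM ATP and 5 mM glucose (final) in Hepes pH 7.6 for 60 min at room temperature. ADP is measured by ADP-Glo luminescence.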

The target is the same in test [7]. In words: qHTS assay for inhibitors of recombinant human GCK-GKRP interaction: HTRF assay (AID 743207).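 Note: 0% = DMSO with GCK present and -100% = DMSO wells lacking GCK.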 In a few lines:
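HTRF binding of 5 nM GST-GCK and 5 nM FLAG-GKRP with 2 uM S6P in pH 7.1 Hepes buffer (MgCl2, KCl, DTT, Tween 20, BSA). Anti-FLAG XL665 and anti-GST donor added, 60 min at room temperature; 665/615 nm read, normalized to with- and without-GCK controls.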

Test [8] can be described thus: qHTS profiling for inhibitors of Plasmodium falciparum (3D7) proliferation (AID 743322).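 Note: infected erythrocytes exposed to compound for 72 h before lysis; 100% = DMSO vehicle wells and 0% = 0.29 µM artemisinin.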 As to conditions: P. falciparum 3D7 proliferation; at 28.7 µM (top of the series) unless noted. In short, it runs like this:
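Erythrocytes infected with P. falciparum (0.3% parasitemia, 2.5% hematocrit) incubated with compounds 72 h at 37 C, 5% CO2. Lysis with saponin/Triton buffer containing SYBR Green I, overnight at room temperature in the dark; DNA fluorescence (485/535 nm) normalised to 0.29 uM artemisinin and DMSO.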

Take `C#C[C@]1(O)CC[C@H]2[C@@H]3CCC4=CC(=O)CC[C@@H]4[C@H]3CC[C@@]21C`: in test [1], the max response was 8.68% (inactive).

Take `NCCCC[C@H](N[C@@H](CCc1ccccc1)C(=O)O)C(=O)N1CCC[C@H]1C(=O)O`: the max response in test [1] is -3.1% (inactive).

`C[N+]1(CCCCC[N+]2(C)CCCC2)CCCC1`: the compound was classed as inactive in test [2], in test [3], in test [4], in test [5], in test [6] and in test [7]. The max response in test [1] was 12.3% (inactive) and 19.3% (inactive).

Turning to `O=C(COc1ccc(Cl)cc1)N1CCN(Cc2ccc3c(c2)OCO3)CC1`, the max response in test [1] was -7.26% (inactive).

For `COc1cc(NS(C)(=O)=O)ccc1Nc1c2ccccc2nc2ccccc12`, the compound was called inactive in test [2], in test [3], in test [4], in test [5], in test [6] and in test [7]. Besides, the Potency in test [1] is 6.31 µM (active).

As for `COCc1c(C(C)C)nc(C(C)C)c(/C=C/[C@@H](O)C[C@@H](O)CC(=O)O)c1-c1ccc(F)cc1`, in test [1], the max response is -6.56% (inactive).

Consider `O=C(Nc1ccc(Cl)c(Cl)c1)C1CC1`, for which, in test [1], the max response is 14% (inactive).

For `CCCC(=O)O[C@]1(C(=O)CO)CC[C@H]2[C@@H]3CCC4=CC(=O)CC[C@]4(C)[C@H]3[C@@H](O)C[C@@]21C`, the max response in test [1] is 1.99% (inactive).

In the case of `CN(C(=O)CN(CCO)CC(=O)N(C)C(C)(C)Cc1ccccc1)C(C)(C)Cc1ccccc1`, the max response in test [1] is -1.55% (inactive).

Regarding `CN1CCN(CCCN2c3ccccc3Sc3ccc(S(=O)(=O)N(C)C)cc32)CC1`, the Potency in test [1] is 5.64 µM (active). The remaining parasite growth % (stronger effect = lower value) in test [8] turned out to be 1.46% [at 9.63 µM].

Turning to `COc1cc(OC)cc(OC)c1`, the max response in test [1] is 0.294% (inactive).

On to `O=C(N/N=C/c1ccccc1O)c1ccncc1`, for which the max response in test [1] is -7.05% (inactive).

As for `CC(Cc1cccc(C(F)(F)F)c1)NCCOC(=O)c1ccccc1` (stereo not drawn), the max response in test [1] is 8% (inactive).

With `OC[C@@H](O)[C@@H](O[C@@H]1O[C@H](CO)[C@H](O)[C@H](O)[C@H]1O)[C@H](O)[C@@H](O)CO`, the max response in test [1] is 9.4% (inactive).

As for `CCN(CCCc1ccccc1)CCCc1ccccc1`, the max response in test [1] was 0.141% (inactive).

Consider `Cc1ccc(C(=O)C(C)CN2CCCCC2)cc1` (stereo not drawn), for which, in test [1], the Potency was 22.4 µM (active) and the max response was -1.77% (inactive).

Take `CC1(C)O[C@@H]2C[C@H]3[C@@H]4CCC5=CC(=O)CC[C@]5(C)[C@@]4(F)[C@@H](O)C[C@]3(C)[C@]2(C(=O)CCl)O1`: the Potency in test [1] is 8.91 µM (active).

As to `COc1cc2c(cc1OC)C(=O)C(CC1CCN(Cc3ccccc3)CC1)C2` (stereo not drawn), the max response in test [1] was 3.63% (inactive).

`CCCCCCCCCCCCCCCCCC(=O)OCC(O)CO` (stereo not drawn): the max response in test [1] was -12.5% (inactive).

As for `C[C@]12CC[C@@H]3c4ccc(O)cc4CC[C@H]3[C@@H]1C[C@@H](O)[C@@H]2O`, in test [1], the max response is 5.6% (inactive).

In the case of `Cc1c(C)n(Cc2ccccc2)c2ccc(C(=O)OCCN(C)C)cc12`, the max response in test [1] is 28.3% (inactive).

For `CC(=O)OCC(=O)[C@@]1(OC(C)=O)[C@@H](C)C[C@H]2[C@@H]3C[C@H](F)C4=CC(=O)C=C[C@]4(C)[C@@]3(F)[C@@H](O)C[C@@]21C`, in test [1], the max response was 29% (inactive).

As for `CCOc1ccc(Cc2nccc3cc(OCC)c(OCC)cc23)cc1OCC`, the max response in test [1] was 10.4% (inactive).

Take `O=C1c2ccccc2C(=O)C1c1ccccc1`: the max response in test [1] is 1.91% (inactive).

Turning to `CCN(CC)CCNC(=O)COc1ccc(Cl)cc1`, the max response in test [1] is -6.47% (inactive).

Regarding `CNCC[C@@H](Oc1ccccc1C)c1ccccc1`, the max response in test [1] was -11.3% (inactive).

Regarding `CCOC(=O)OC(C)OC1=C(C(=O)Nc2ccccn2)N(C)S(=O)(=O)c2ccccc21` (stereo not drawn), in test [1], the max response was -4.24% (inactive).

As for `CC1=C(C(=O)O)N2C(=O)[C@@H](NC(=O)[C@H](N)c3ccc(O)cc3)[C@H]2SC1`, the max response in test [1] was 17.2% (inactive).

Consider `COc1cccc(CCc2ccccc2OCC(CN(C)C)OC(=O)CCC(=O)O)c1` (stereo not drawn), for which the Potency in test [1] is 3.72 µM (active). Further, in test [8], the remaining parasite growth % (stronger effect = lower value) stood at 1.08%.

With `CCCCS(=O)(=O)N[C@@H](Cc1ccc(OCCCCC2CCNCC2)cc1)C(=O)O`, the max response in test [1] is 3.65% (inactive).

Consider `O=c1c(-c2ccccc2)c1-c1ccccc1`, for which the Potency in test [1] was 3.98 µM (active).

In the case of `CCCN1CCCC[C@H]1C(=O)Nc1c(C)cccc1C`, in test [1], the max response was -10.7% (inactive).

On to `CC(=O)c1ccc2c(c1)N(CCCN1CCC(CCO)CC1)c1ccccc1S2`, for which the max response in test [1] was -4.88% (inactive).

`CCN(CCCCOC(=O)c1ccc(OC)c(OC)c1)C(C)Cc1ccc(OC)cc1` (stereo not drawn): in test [1], the max response was 14.8% (inactive).

Regarding `OCc1ccccc1O`, the max response in test [1] is 23.6% (inactive).

Take `Cc1ncc(CSSCc2cnc(C)c(O)c2CO)c(CO)c1O`: the max response in test [1] was -2.24% (inactive).

Regarding `CCCCC(CC)CN=C(N)NC(N)=NCCCCCCN=C(N)NC(N)=NCC(CC)CCCC` (stereo not drawn), the Potency in test [1] was 6.31 µM (active).

On to `O=C(O)CNC(=O)c1ccccc1`, for which the max response in test [1] is 1.04% (inactive).

`COc1c(C)c2c(c(O)c1C/C=C(\C)CCC(=O)O)C(=O)OC2`: in test [1], the max response was 31.6% (inactive).

For `NC[C@H]1O[C@H](O[C@H]2[C@H](O)[C@@H](O[C@H]3O[C@H](CO)[C@@H](O)[C@H](N)[C@H]3O)[C@H](N)C[C@@H]2N)[C@H](N)[C@@H](O)[C@@H]1O`, the max response in test [1] was -18.8% (inactive) and 4.69% (inactive).

Turning to `CC[N+](CC)(CCNC(=O)C(=O)NCC[N+](CC)(CC)Cc1ccccc1Cl)Cc1ccccc1Cl`, the max response in test [1] is 15.6% (inactive).

In the case of `CCOc1ccc(NC(=O)CC(C)O)cc1` (stereo not drawn), in test [1], the max response was -2.08% (inactive).

`Cc1c(N(C)CS(=O)(=O)O)c(=O)n(-c2ccccc2)n1C`: the max response in test [1] is 18.3% (inactive).
